From PubChem BioAssay (EPA / NIEHS) come the findings set out here.

Records with an inconclusive call do not appear. The source made the active and inactive calls. How the source made its calls, unless noted: active means hit-call score of the fitted dose curve at least 0.9, where 1 is the maximum; inactive means score below 0.9.

Assay [1] can be described thus: CCTE_Shafer_MEA_acute_spike_number: CCTE's Neural Acute Assay for Total Number of Spikes, Shafer Lab (AID 2284008).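 On AC50: curve fitted for decrease in spike count so AC50 reflects inhibitors.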 The method, boiled down: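 Cortical neurons from rat, matured to DIV 13 or 15 on microelectrode arrays, are recorded at 37 C before and during 40-min exposure to 0.03-40 uM compound. Wells need >/= 10 active electrodes.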
Assay [2] in a line: CCTE_Shafer_MEA_acute_firing_rate_mean: CCTE's Neural Acute Assay for Mean Firing Rate, Shafer Lab (AID 2284009).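 Further: analyzed for loss of signal so actives lower firing rate relative to DMSO.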 The method, boiled down:
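Spontaneous spiking of primary rat cortical networks, DIV 13/15, 37 C. Compound 0.03-40 uM, n ≥3 wells; 40 min baseline vs 40 min treated. Endpoint fitted in loss-of-signal direction against DMSO.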

Assay [3] can be described thus: CCTE_Harrill_HTTr_Viability_MCF7: CCTE's 6-hour Cell Viability Assessment for the High-Throughput Transcriptomics (HTTr) Platform, in MCF-7 cells cultured in DMEM + 10% fetal bovine serum, Harrill Lab (AID 2284010). The method, boiled down:
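Propidium iodide exclusion, imaged by high-content analysis, gauged viability after a six-hour exposure across eight concentrations. Cells were MCF-7 grown in DMEM with 10% fetal bovine serum; fits run in both directions against DMSO.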

Assay [4] is described as follows: CCTE_Harrill_HTTr_Apoptosis_MCF7: CCTE's 6-hour Apoptosis Assessment for the High-Throughput Transcriptomics (HTTr) Platform, in MCF-7 cells cultured in DMEM + 10% fetal bovine serum, Harrill Lab (AID 2284011). The method, boiled down: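 Cells are dosed with test chemicals at eight concentrations and imaged 6 hours later for caspase-3/7 activity using a green fluorogenic detection reagent. Activity is fitted in both directions against DMSO controls.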

Assay [5] can be described thus: CCTE_Harrill_HTTr_CellCount_MCF7: CCTE's Cell Proliferation Assessment for the High-Throughput Transcriptomics (HTTr) Platform, Harrill Lab (AID 2284012; active means hit-call score of the fitted dose curve at least 0.9, where 1 is the maximum;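 further: cells exposed to compound for six hours; intended direction is loss of nuclei count meaning fewer cells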). The method, boiled down:
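Cell count from high-content imaging of Hoechst-labeled nuclei serves as viability/growth readout. Chemicals were applied to MCF-7 cells in eight concentrations for six hours, with fitting in both directions relative to DMSO.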

Assay [6] can be described thus: CCTE_Shafer_MEA_acute_burst_number: CCTE's Neural Acute Assay for Single-Electrode Bursts, Shafer Lab (AID 2284013). The method, boiled down:
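Burst totals were derived with adaptive spike detection (8x rms threshold) on filtered signals from rat cortical cultures; change relative to pre-treatment baseline after 40-min compound exposure (0.03-40 uM) was fitted in the negative direction against DMSO.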

A short description of assay [7]: CCTE_Shafer_MEA_acute_burst_duration_mean: CCTE's Neural Acute Assay for Mean Burst Duration, Shafer Lab (AID 2284014).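 Further: hits are decreases in mean burst duration relative to DMSO controls.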 The method, boiled down:
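Acute exposure of mature rat cortical networks (DIV 13 or 15) grown on microelectrode arrays to 0.03-40 uM compound. Mean burst duration compared with the 40-min pre-dose baseline over a 40-min post-dose recording at 37 C.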

Assay [8] in a line: CCTE_Shafer_MEA_acute_per_burst_spike_number_mean: CCTE's Neural Acute Assay for Average Number of Spikes Per Burst, Shafer Lab (AID 2284015).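 Further: hits are decreases in mean spikes per burst versus baseline.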 The method, boiled down: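 Percent change in mean spikes per single-electrode burst is compared between a 40 min baseline and a 40 min recording with compound (0.03-40 uM). Cultures were rat cortical neurons on MEA plates at DIV 13 or 15, recorded at 37 C, with DMSO as the negative control.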

Assay [9] is described as follows: CCTE_Shafer_MEA_acute_interburst_interval_mean: CCTE's Neural Acute Assay for Mean Interburst Interval, Shafer Lab (AID 2284016).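 Further: percent change of mean interburst interval versus each well's own pre-dose baseline; curves fitted for decrease in interburst interval relative to DMSO.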 The method, boiled down: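 Percent change in mean single-electrode interburst interval was calculated per well from 40 min recordings before and after compound (0.03-40 uM). Recordings were made at 37 C on rat cortical cultures at DIV 13 or 15, with spikes detected at 8x rms threshold.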

The target in assay [10] is Ratio of Nucleoli Translocation and Cytoplasm, AR (gene 367) (UniProt P10275). The assay can be described thus: UPITT_HCI_U2OS_AR_TIF2_Nucleoli_Cytoplasm_Ratio_Agonist: University of Pittsburgh U2OS Androgen Receptor-Transcriptional Intermediary Factor 2 (AR-TIF2) Agonism High Content Imaging Assay for Ratio of Nucleoli Translocation and Cytoplasm (AID 2284000; active means hit-call score of the fitted dose curve at least 0.9, where 1 is the maximum;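 further: hits raise the red nucleolar to cytoplasm ratio above vehicle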). The method, boiled down:
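Primary screen at 20 uM final (0.2% DMSO), then triplicate confirmation and dose-response from 0.195 to 50 uM final (0.5% DMSO). Cells: U2OS with AR-RFP and TIF2-GFP. Endpoint is the nucleoli/cytoplasm red-fluorescence ratio, gain-of-signal vs DMSO.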

Assay [11] can be described thus: CCTE_Simmons_MITO_basal_resp_rate: CCTE's HepG2 Seahorse XF Respirometric Screening Assay at Basal Respiratory State, Simmons Lab (AID 2284001). Conditions: actives raise or lower the signal. The method, boiled down:
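Readout is oxygen consumption rate after test compound injection, measured by Seahorse XF in HepG2 cells. Seven concentrations from 125 nM up to 100 uM final are tested, and activity in either direction is fitted against DMSO.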

Assay [12] in a line: CCTE_Simmons_MITO_max_resp_rate: CCTE's HepG2 Seahorse XF Respirometric Screening Assay at Maximal Respiratory State [uncoupled], Simmons Lab (AID 2284002). Conditions: actives raise or lower the signal. The method, boiled down:
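Maximal respiration in HepG2 cells is recorded as OCR by Seahorse XF following FCCP injection. Compounds span 125 nM–100 uM final; activity is called in either direction against DMSO.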

A short description of assay [13]: CCTE_Simmons_MITO_inhib_resp_rate: CCTE's HepG2 Seahorse XF Respirometric Screening Assay at Inhibited Respiratory State [full ETC block], Simmons Lab (AID 2284006). Particulars: actives raise or lower the signal. The method, boiled down:
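This endpoint is the respiration rate remaining after rotenone/antimycin A block, in HepG2 cells on a Seahorse XF96. Chemicals spanned 125 nM–100 uM final, in three biological replicates. OCR was read every 6 minutes for 72 minutes and compared with DMSO vehicle.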

Assay [14] is described as follows: CCTE_Simmons_MITO_viability: CellTiter-Glo Viability Assessment for CCTE's HepG2 Seahorse XF Respirometric Screening Assay [post-hoc], Simmons Lab (AID 2284007; active means hit-call score of the fitted dose curve at least 0.9, where 1 is the maximum;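 on AC50: cells exposed to chemical for 90 min before the ATP read; actives lower ATP signal relative to DMSO baseline meaning reduced viability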). The method, boiled down: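 Luciferase-coupled ATP read-out after the Seahorse run: HepG2 cells treated 90 minutes with test chemical, 7-point series of 125 nM–100 uM final, in triplicate biological runs. Vehicle DMSO; dichlone as positive control over 8 concentrations.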

For orientation: AC50 means the midpoint of the concentration-response curve, whichever way the signal moves.

Sequence of Ratio of Nucleoli Translocation and Cytoplasm, AR (gene 367) (P10275 whole entry, looked up): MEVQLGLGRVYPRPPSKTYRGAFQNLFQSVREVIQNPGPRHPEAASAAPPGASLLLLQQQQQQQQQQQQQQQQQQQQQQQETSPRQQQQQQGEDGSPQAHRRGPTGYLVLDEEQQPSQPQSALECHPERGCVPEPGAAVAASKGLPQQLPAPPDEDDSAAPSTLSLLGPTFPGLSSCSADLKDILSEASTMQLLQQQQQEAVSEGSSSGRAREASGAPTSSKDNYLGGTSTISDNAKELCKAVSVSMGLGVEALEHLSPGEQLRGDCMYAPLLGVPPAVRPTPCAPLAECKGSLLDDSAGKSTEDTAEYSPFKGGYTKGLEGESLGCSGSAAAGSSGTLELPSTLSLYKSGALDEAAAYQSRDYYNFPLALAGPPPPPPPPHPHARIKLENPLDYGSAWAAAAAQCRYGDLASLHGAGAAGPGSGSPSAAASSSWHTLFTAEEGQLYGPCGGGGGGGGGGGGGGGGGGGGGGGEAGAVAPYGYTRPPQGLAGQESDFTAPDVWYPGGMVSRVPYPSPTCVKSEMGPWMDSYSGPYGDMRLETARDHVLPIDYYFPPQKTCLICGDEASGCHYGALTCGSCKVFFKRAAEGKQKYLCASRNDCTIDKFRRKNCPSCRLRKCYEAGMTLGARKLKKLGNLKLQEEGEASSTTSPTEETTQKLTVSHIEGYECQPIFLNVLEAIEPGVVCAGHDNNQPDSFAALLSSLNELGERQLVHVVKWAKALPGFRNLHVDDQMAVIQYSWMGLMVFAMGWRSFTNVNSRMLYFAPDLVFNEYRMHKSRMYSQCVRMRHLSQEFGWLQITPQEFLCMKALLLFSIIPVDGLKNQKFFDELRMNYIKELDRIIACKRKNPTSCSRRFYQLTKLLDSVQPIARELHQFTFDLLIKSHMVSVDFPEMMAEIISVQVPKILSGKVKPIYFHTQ

As for `CN1CCCC1=O`, the outcome in assay [1], in [2], in assay [3], in assay [4], in assay [5] and in [6] was inactive. Moreover, the outcome in [7], in assay [8] and in [9] was inactive.
Take `Cc1cccc(Nc2cc(Cl)nc(SCC(=O)O)n2)c1C`: the outcome in assay [10], in assay [11], in assay [12], in [13], in assay [14] and in assay [3] was inactive. In addition, the result in assay [4] was inactive.
On to `Cc1ccc2ncccc2c1`, for which the result in assay [1], in assay [2], in [3], in assay [4], in assay [6] and in assay [7] was inactive. Moreover, the compound was called inactive in assay [8] and in [9].
For `C1CCC(SSC2CCCCC2)CC1`, the result in [3] and in assay [4] was inactive.
Turning to `CC(=O)C(C)=CC1C(C)=CCCC1(C)C` (centres undefined), the result in assay [1], in [2], in assay [3], in [4], in [6] and in assay [7] was inactive. The call in [8] and in [9] was inactive.
Consider `COc1cc(S(=O)(=O)O)c(C)cc1N=Nc1c(O)ccc2cc(S(=O)(=O)O)ccc12`, for which the concentration at half-maximal activity (AC50) in [11] is 38.7 µM (active); in assay [13] it was 23.8 µM (active); in [14] it was 50 µM (active). For the same compound, the compound was classed as inactive in [12], in assay [3], in assay [4] and in [5].
With `NS(=O)(=O)c1cc2c(cc1Cl)NCNS2(=O)=O`, the call in [1], in assay [2], in [3], in [4], in assay [5] and in assay [6] was inactive. In addition, the call in assay [7], in [8] and in assay [9] was inactive.
Consider `Cc1c(C(=O)O)c(O)cc2c1C(=O)c1c(O)c([C@@H]3O[C@H](CO)[C@@H](O)[C@H](O)[C@H]3O)c(O)c(O)c1C2=O`, for which the result in assay [11], in assay [12], in assay [3], in assay [4] and in [5] was inactive. The figures for the half-maximal activity concentration (AC50) in [13] and in [14] were 3.25 µM (active) and 40.1 µM (active), respectively.
With `CCCCCCCCCCCCCCCCCC(=O)O`, the result in [1], in [2], in assay [3], in assay [4], in [6] and in assay [7] was inactive. Further, the call in assay [8] and in assay [9] was inactive.
Consider `Nc1ccccc1N`, for which the result in assay [1], in assay [2], in assay [3], in [4], in assay [5] and in assay [6] was inactive. For the same compound, the compound was classed as inactive in assay [7], in assay [8] and in assay [9].
As for `CNCc1cc(F)ccc1Oc1ccc(Cl)c(Cl)c1`, the AC50 is 3.97 µM (active) in assay [1]; 2.55 µM (active) in assay [2]; 2.24 µM (active) in [6]; 33.5 µM (active) in assay [7]; 31.5 µM (active) in assay [8]. The result in assay [3], in [4], in assay [5] and in assay [9] was inactive.
`COCCOC[C@H](CC1(C(=O)NC2CCC(C(=O)O)CC2)CCCC1)C(=O)Oc1ccc2c(c1)CCC2` (some centres undefined): the outcome in assay [3] and in assay [4] was inactive.
As for `C[Si]1(C)O[Si](C)(C)O[Si](C)(C)O[Si](C)(C)O1`, the outcome in [1], in [2], in assay [3], in assay [4], in assay [5] and in [6] was inactive. Moreover, the compound was called inactive in assay [7], in assay [8] and in [9].
On to `CC1(C)CC(N=C=O)CC(C)(CN=C=O)C1` (centres undefined), for which the result in assay [3] and in assay [4] was inactive.
As to `CCCCOC(=O)CCCCCCCCC(=O)OCCCC`, the outcome in assay [3] and in [4] was inactive.
Take `NCC1(Cc2noc(=O)[nH]2)CCCCC1`: the compound was called inactive in [1], in [2], in assay [3], in assay [4], in assay [5] and in assay [6]. In addition, the outcome in [7], in assay [8] and in [9] was inactive.
Regarding `CCCCCCCCCCO`, the compound was called inactive in [1], in assay [2], in assay [3], in assay [4], in assay [5] and in [6]. Further, the result in assay [7], in assay [8] and in assay [9] was inactive.
With `FC(F)(F)C(F)(F)C(F)(F)C(F)(F)C(F)(F)C(F)(F)CCI`, the outcome in assay [1], in assay [2], in assay [3], in [4], in [6] and in [7] was inactive. Besides, the outcome in [8] and in assay [9] was inactive.
